Inconclusive results are not listed. Activity calls are given as the source filed them. Unless noted, calls follow the shape of the dose curve; as a rule, active = well fitted curve in the direction sought with a large enough effect in the repeat runs; inconclusive = weak or mixed curves; inactive = no such curve, though single readings can be large; an effect the other way counts as inactive or inconclusive.
Key:
[1] = qHTS assay to identify small molecule agonists of the hypoxia (HIF-1) signaling pathway - cell viability counter screen (AID 1224844; calls by dose curve; also: nearly all actives have a fitted effect of over 50% in size)
Outline: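 Cytotoxicity measured by CellTiter-Glo ATP luminescence in the wells also read for beta-lactamase signal. Cells were HRE-bla ME-180 (2,000/well, 0.5% dialyzed FBS), exposed to compounds for 17 h at 37C.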

[2] = qHTS assay to identify small molecule agonists of H2AX (AID 1224845; active = well fitted activation curve with a large enough effect in the signal ratio in the repeat runs, not every such curve was filed as active; the % refers to the signal ratio)
Outline: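 Phospho-H2AX Ser139 measured by HTRF (ex 320 nm; em 665 and 620 nm) after 24 hr antibody incubation. Compounds, 15 concentrations, 0.76% DMSO, were applied to CHO-K1 cells for 3hr at 37C before lysis.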

[3] = qHTS assay to identify small molecule agonists of the hypoxia (HIF-1) signaling pathway (AID 1224846; active = well fitted activation curve with a large enough effect in the signal ratio in the repeat runs, not every such curve was filed as active; the % refers to the signal ratio)
Outline: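 Compounds added to ME-180 cells carrying hypoxia-response-element beta-lactamase reporter (0.5% dialyzed FBS, 5 h preplating), 17 h at 37C; agonist activity detected by CCF4-AM B/G FRET read-out.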

[4] = qHTS assay to identify small molecule agonists of H2AX - cell viability counter screen (AID 1224847; calls by dose curve; also: top concentration of the series differs between compounds; nearly all actives have a fitted effect of over 30% in size)
Outline: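 Wild-type CHO-K1 cells (10% FBS medium) were plated overnight at 37C, exposed to compounds at 15 concentrations for 3 hr at 37C (0.76% DMSO final), and viability was read as CellTiter-Glo luminescence after 30 min at room temperature.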

[5] = qHTS assay to identify small molecule antagonists of the estrogen related receptor (ERR) signaling pathway from Tox21 library (AID 1224848); also: nearly all actives have a fitted effect of over 50% in size
Outline: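 Luciferase luminescence (ONE-Glo, 30 min room temperature) was the read-out. Cells of the NTP-supplied ERR line, 2,000 per well, were given 6 h at 37 C before compound addition in DMSO and 18 h exposure at 37 C.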

[6] = qHTS assay to identify small molecule agonists of the estrogen related receptor (ERR) signaling pathway from Tox21 library (AID 1224849; calls by dose curve; also: nearly all actives have a fitted effect of over 15% in size); details: ERR reporter cell line, ONE-Glo luciferase, 18 h; at 92.4 µM (top of the series) unless noted
Outline: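 Luminescent agonist read-out (One-Glo, 30-minute room-temperature incubation) following 18-hour compound treatment at 37 C of the ERR cell line, which had been plated 6 hours before dosing.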

[7] = qHTS RealTime-Glo MT Cell Viability Assay in HepG2 cells - 24 hour (AID 1224867); also: nearly all actives have a fitted effect of over 50% in size
Outline: (§1)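 Viability was tracked continuously by NanoLuc luminescence from prosubstrate reduced by living HepG2 cells, at successive time points over 40 h of compound exposure. Cells with reagent were preincubated 5 h at 37 °C before compound addition.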

[8] = qHTS RealTime-Glo MT Cell Viability Assay in HEK293 cells - 32 hour (AID 1224868); also: top concentration of the series differs between compounds; nearly all actives have a fitted effect of over 50% in size
Outline: (§2)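 Viability tracked continuously by luminescence as live cells reduce a prosubstrate for NanoLuc; HEK293 cells preincubated 5 h, compound-treated at 37 C, and read at 0, 8, 16, 24, 32 and 40 h.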

[9] = A CellTox Green Cytotoxicity Assay to monitor cytotoxicity in HEK293 cells - 0 hour (AID 1224869); also: nearly all actives have a fitted effect of over 50% in size
Outline: (§3)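 Fluorescence from a DNA-binding dye excluded by viable cells was measured repeatedly in the same HEK293 wells (600 cells/well) during continuous compound exposure at 37 C. Each assay gives one read point: 0, 8, 16, 24, 32 or 40 h.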

[10] = qHTS RealTime-Glo MT Cell Viability Assay in HepG2 cells - 40 hour (AID 1224870); also: nearly all actives have a fitted effect of over 50% in size
Outline: (§4)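 Real-time viability: cells seeded at 600 per well together with NanoLuc and cell-permeant prosubstrate, compounds added after 5 h incubation. Luminescence tracked at 0, 8, 16, 24, 32 and 40 h of exposure.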

[11] = A CellTox Green Cytotoxicity Assay to monitor cytotoxicity in HEK293 cells - 40 hour (AID 1224871); also: nearly all actives have a fitted effect of over 45% in size
Outline: as §3

[12] = qHTS RealTime-Glo MT Cell Viability Assay in HEK293 cells - 16 hour (AID 1224872)
Outline: as §2

[13] = qHTS RealTime-Glo MT Cell Viability Assay in HepG2 cells - 8 hour (AID 1224873); also: nearly all actives have a fitted effect of over 55% in size
Outline: as §4

[14] = qHTS RealTime-Glo MT Cell Viability Assay in HEK293 cells - 40 hour (AID 1224874); details: RealTime-Glo luminescence; max response: hits give low values; also: nearly all actives have a fitted effect of over 50% in size
Outline: (§5)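 Luminescence, which tracks viable cell number through reduction of the prosubstrate to a NanoLuc substrate, was read over continuous 37 C culture. Cells (600/well) were premixed with reagent and rested 5 h before 23 nL of compound in DMSO was pinned.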

[15] = A CellTox Green Cytotoxicity Assay to monitor cytotoxicity in HEK293 cells - 24 hour (AID 1224875); also: nearly all actives have a fitted effect of over 45% in size
Outline: as §3

[16] = A CellTox Green Cytotoxicity Assay to monitor cytotoxicity in HepG2 cells - 16 hour (AID 1224876); also: nearly all actives have a fitted effect of over 45% in size
Outline: (§6)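 Real-time cytotoxicity: fluorescence of a cell-impermeant cyanine dye binding DNA of dead HepG2 cells, measured repeatedly (0–40 h) during compound exposure at 37 C. Cells seeded 600/well with reagent, dosed after 5 h.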

[17] = qHTS RealTime-Glo MT Cell Viability Assay in HepG2 cells - 32 hour (AID 1224877); also: nearly all actives have a fitted effect of over 55% in size
Outline: as §1

[18] = A CellTox Green Cytotoxicity Assay to monitor cytotoxicity in HepG2 cells - 24 hour (AID 1224878); also: nearly all actives have a fitted effect of over 45% in size
Outline: as §6

[19] = qHTS RealTime-Glo MT Cell Viability Assay in HEK293 cells - 0 hour (AID 1224880)
Outline: as §5

[20] = A CellTox Green Cytotoxicity Assay to monitor cytotoxicity in HepG2 cells - 40 hour (AID 1224879); also: nearly all actives have a fitted effect of over 40% in size
Outline: as §6
% is scaled to controls: 0 for no effect and ±100 for the full control effect.

CC(Oc1c(Cl)cccc1Cl)C1=NCCN1 (centres undefined)
inactive: Potency [1] | Potency [2] | outcome [3] | Potency [4] | Potency [5] | activity change, positive = activation [6] -3.99% [at 42.5 µM] | Potency [7] | Potency [8] | Potency [9] | Potency [10] | Potency [11] | Potency [12] | outcome [13] | max response [14] -8.42% | Potency [15] | Potency [16] | Potency [17] | Potency [18] | outcome [19]

CCCCCCCOC(=O)CCC
inactive: Potency [1] | Potency [2] | outcome [3] | Potency [4] | Potency [5] | activity change, positive = activation [6] -0.487% | Potency [7] | Potency [8] | Potency [10] | Potency [11] | Potency [12] | outcome [13] | max response [14] 4.56% | Potency [15] | Potency [16] | Potency [17] | Potency [18] | Potency [20] | outcome [19]

CC(C)C(=O)OC/C=C/c1ccccc1
inactive: Potency [1] | Potency [2] | outcome [3] | Potency [4] | Potency [5] | activity change, positive = activation [6] 4.91% | Potency [7] | Potency [8] | Potency [10] | Potency [11] | Potency [12] | outcome [13] | max response [14] -2.31% | Potency [15] | Potency [17] | Potency [18] | Potency [20] | outcome [19]

CC(C)CCCCCCc1ccc(OCCOCCO)cc1
inactive: Potency [1] | Potency [2] | outcome [3] | Potency [4] | Potency [5] | activity change, positive = activation [6] -10.7% | Potency [7] | Potency [8] | Potency [9] | Potency [10] | Potency [11] | Potency [12] | outcome [13] | max response [14] 2.16% | Potency [15] | Potency [16] | Potency [17] | Potency [18] | Potency [20] | outcome [19]

CC(=O)OC1C2(C)CCC(C2)C1(C)C (centres undefined)
inactive: Potency [1] | Potency [2] | outcome [3] | Potency [4] | Potency [5] | activity change, positive = activation [6] -1.44% | Potency [7] | Potency [8] | Potency [9] | Potency [10] | Potency [11] | Potency [12] | outcome [13] | max response [14] -0.0469% | Potency [15] | Potency [16] | Potency [17] | Potency [18] | Potency [20] | outcome [19]

CCCNC(C)(C)COC(=O)c1ccccc1
inactive: Potency [1] | Potency [2] | outcome [3] | Potency [4] | Potency [5] | activity change, positive = activation [6] 5.73% [at 42.5 µM] | Potency [7] | Potency [8] | Potency [9] | Potency [10] | Potency [11] | Potency [12] | outcome [13] | Potency [15] | Potency [16] | Potency [17] | Potency [18] | Potency [20] | outcome [19]

CC(=O)N[C@@H](CC(C)C)C(=O)O
inactive: Potency [1] | Potency [2] | outcome [3] | Potency [4] | Potency [5] | activity change, positive = activation [6] -0.851% [at 42.5 µM] | Potency [7] | Potency [8] | Potency [9] | Potency [10] | Potency [11] | Potency [12] | outcome [13] | max response [14] -2.78% | Potency [15] | Potency [16] | Potency [17] | Potency [18] | Potency [20] | outcome [19]

CCOc1ccc(NC(N)=O)cc1
inactive: Potency [1] | Potency [2] | outcome [3] | Potency [4] | Potency [5] | activity change, positive = activation [6] 1.88% | Potency [7] | Potency [8] | Potency [10] | Potency [11] | Potency [12] | outcome [13] | max response [14] 4.66% | Potency [15] | Potency [16] | Potency [17] | Potency [18]

Cc1ccc(C)c(N)c1
inactive: Potency [1] | Potency [2] | outcome [3] | Potency [4] | Potency [5] | activity change, positive = activation [6] 2.8% | Potency [7] | Potency [8] | Potency [9] | Potency [10] | Potency [11] | Potency [12] | outcome [13] | max response [14] 4.84% | Potency [15] | Potency [16] | Potency [17] | Potency [18] | outcome [19]

NCCC(O)(P(=O)(O)O)P(=O)(O)O
inactive: Potency [1] | Potency [2] | outcome [3] | Potency [4] | Potency [5] | activity change, positive = activation [6] 4.61% [at 42.5 µM] | Potency [8] | Potency [9] | Potency [10] | Potency [11] | Potency [12] | outcome [13] | Potency [15] | Potency [17] | Potency [18] | Potency [20] | outcome [19]

N#CSCC(=O)O
inactive: Potency [1] | Potency [2] | outcome [3] | Potency [4] | Potency [5] | activity change, positive = activation [6] 4.98% [at 42.5 µM] | Potency [7] | Potency [8] | Potency [10] | Potency [11] | Potency [12] | outcome [13] | max response [14] 0.0274% | Potency [15] | Potency [16] | Potency [17] | Potency [18] | Potency [20]

CCCCC1CCC(=O)O1 (centres undefined)
inactive: Potency [1] | Potency [2] | outcome [3] | Potency [4] | Potency [5] | activity change, positive = activation [6] -0.824% | Potency [8] | Potency [9] | Potency [10] | Potency [11] | Potency [12] | outcome [13] | max response [14] -3.25% | Potency [15] | Potency [17] | Potency [18] | Potency [20] | outcome [19]

From PubChem BioAssay (Tox21)
